Data on 35 compounds can be found in PubChem BioAssay (Tox21).

SMILES strings stand for the structures. “And” between values parts separate entries of the source, which are not always exact repeats. Identical values can stand only once. Results filed as inconclusive are left out. Some structures have more than one record in an assay (separate samples or runs), and their calls can disagree. The source made the active and inactive calls. Calls follow the shape of the dose curve; as a rule, active = well fitted cell-killing curve with a large enough effect in the repeat runs; inconclusive = weak or mixed curves, or effect the other way; inactive = no such curve, though single readings can be large or run the other way.
% is scaled to controls: 0 for no effect and ±100 for the full control effect; potency is read from the fitted curve at half-maximal effect.

The assay is described as follows: qHTS assay to identify small molecule agonists of the RXR signaling pathway - cell viability counter screen (AID 1159529). Also: nearly all actives have a fitted effect of over 50% in size.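 As to activity change, negative = cytotoxicity: HEK 293T cells carrying an RXR-alpha UAS beta-lactamase reporter.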 The note with it: RXR-alpha-bla HEK293T viability, CellTiter-Glo, 16 h; series mostly up to 76.8 µM; activity change, negative = cytotoxicity: at the top concentration. An outline of the steps:
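Same-well viability check after the LiveBLAzer FRET read: CellTiter-Glo added, luminescence measured after 30 min at room temperature. Reporter HEK 293T cells had been treated with compounds for 16 hr following a 5 hr preincubation.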
A general note: In qHTS, concentration-response curves come from the screen itself.
Take `O=C1CC(=O)NC(=O)N1`: the “activity change, negative = cytotoxicity” value was 0.441% (inactive).
On to `CC(C)[N+](C)(CCC(C(N)=O)(c1ccccc1)c1ccccc1)C(C)C`, for which the “activity change, negative = cytotoxicity” value is -3.87% [at 35.3 µM] (inactive).
On the same count and under the same terms, with `S=C=S` the figure was -4.11% (inactive); with `Cn1c(CCCC(=O)O)nc2cc(N(CCCl)CCCl)ccc21`, 5.52% [at 35.3 µM] (inactive); with `CCSC(=O)Cl`, 20% (inactive).
Turning to `CC(C)(C)c1cc(O)ccc1O`, the Potency was 21.9 µM (active) and 24.5 µM (active).
As for `CCC(C)(C#N)N=NC(C)(C#N)CC` (stereo not given), the “activity change, negative = cytotoxicity” value was 6.84% (inactive).
Still for that read-out and setting: with `O=C(Cl)C(Cl)Cl` the figure was 0.163% (inactive); with `COP(=O)(OC)O/C(C)=C/C(=O)N(C)C`, 2.88% (inactive); with `CON(C)C(=O)Nc1ccc(Br)c(Cl)c1`, -0.699% (inactive).
Same read-out and setting: with `COc1ccc(C=O)cc1O` the figure was 5.18% (inactive); with `CCOC(=O)C(Cl)Cc1cc(-n2nc(C)n(C(F)F)c2=O)c(F)cc1Cl` (stereo not given), 0.614% (inactive).
On the same count and under the same terms, with `CCN[C@@H](C)Cc1ccccc1` the figure was 7.36% (inactive).
Take `O=C1C2CC=CCC2C(=O)N1SC(Cl)(Cl)Cl` (stereo not given): the Potency result is “inactive and 24.1 µM (active)”.
Consider `O=C(Cl)C(Cl)(Cl)Cl`, for which the “activity change, negative = cytotoxicity” value is -0.988% (inactive).
`CCN(CCO)CCn1c(Cc2ccccc2)nc2c1c(=O)n(C)c(=O)n2C`: the “activity change, negative = cytotoxicity” value was 0.715% [at 35.3 µM] (inactive).
In the case of `CCOC(=O)C(SP(=S)(OC)OC)c1ccccc1` (stereo not given), the “activity change, negative = cytotoxicity” value is 0.0991% (inactive).
The same measure, in the same setting: with `CCOC(=O)NC(C)(C)Cc1ccc(Cl)cc1` the figure was -10.5% [at 35.3 µM] (inactive); with `C=CCc1cc(OC)c2c(c1)OCO2`, 4.31% (inactive); with `CN1COCN(Cc2cnc(Cl)s2)/C1=N\[N+](=O)[O-]`, 4.59% (inactive).
Still for that read-out and setting: as for `NC(=O)CS(=O)C(c1ccccc1)c1ccccc1` (stereo not given), the figure is 2.36% [at 35.3 µM] (inactive); as for `CCCCCCCCSC(=O)Oc1cc(Cl)nnc1-c1ccccc1`, -0.435% (inactive).
Same read-out and setting: with `C1CN2CCC1CC2` the figure was 4.08% [at 35.3 µM] (inactive).
As for `ClC1=C(Cl)C2(Cl)C(CBr)CC1(Cl)C2(Cl)Cl` (stereo not given), the “activity change, negative = cytotoxicity” value was -4.23% [at 35.3 µM] (inactive).
Regarding `CCC1(c2ccccc2)C(=O)N(COC)C(=O)N(COC)C1=O`, the “activity change, negative = cytotoxicity” value was 16.2% [at 35.3 µM] (inactive).
Take `NNC(N)=O`: the “activity change, negative = cytotoxicity” value is 0.916% (inactive).
The same measure, in the same setting: with `Cc1cccc2sc3nncn3c12` the figure was -0.397% (inactive).
Regarding `C/C(=N\NC(=O)Nc1cc(F)cc(F)c1)c1ncccc1C(=O)O`, the Potency result was “inactive”.
`CNC(=O)O/N=C(/CSC)C(C)(C)C`: the “activity change, negative = cytotoxicity” value was -3.14% (inactive).
As for `COC(=O)c1ccc(CBr)cc1`, the “activity change, negative = cytotoxicity” value was 3.87% (inactive).
For the compound `CCN(CC)C1CCCCC1`, the “activity change, negative = cytotoxicity” value is 7.96% (inactive).
Same read-out and setting: with `CC(C)(N)Cc1ccccc1Cl` the figure was -5.76% [at 35.3 µM] (inactive); with `CC#Cc1cc(C)nc(Nc2ccccc2)n1`, 17.1% (inactive).
`CON(C)C(=O)Nc1ccc(Br)cc1`: the “activity change, negative = cytotoxicity” value was 3.73% (inactive).
Take `CC1NCCOC1c1ccccc1` (stereo not given): the “activity change, negative = cytotoxicity” value was 14.8% [at 35.3 µM] (inactive).
